# In ChEMBL document CHEMBL3988442, “University of Dundee, Small-Polar-MMV Screening Library” (2021):
# Experiments:
# [1] = target: T1, Aspartate--tRNA(Asp/Asn) ligase (Mycobacterium tuberculosis (strain ATCC 25618 / H37Rv)) (UniProt P9WFW3); assay: Assay for Asp RNA synthetase-1 from Mycobacterium tuberculosis; format: functional; parameters: scale not given: direction of the effect not stated beside the values; details: 30 µM; further: in the data most compounds retested in dose-response had high values
# T1 sequence (whole entry): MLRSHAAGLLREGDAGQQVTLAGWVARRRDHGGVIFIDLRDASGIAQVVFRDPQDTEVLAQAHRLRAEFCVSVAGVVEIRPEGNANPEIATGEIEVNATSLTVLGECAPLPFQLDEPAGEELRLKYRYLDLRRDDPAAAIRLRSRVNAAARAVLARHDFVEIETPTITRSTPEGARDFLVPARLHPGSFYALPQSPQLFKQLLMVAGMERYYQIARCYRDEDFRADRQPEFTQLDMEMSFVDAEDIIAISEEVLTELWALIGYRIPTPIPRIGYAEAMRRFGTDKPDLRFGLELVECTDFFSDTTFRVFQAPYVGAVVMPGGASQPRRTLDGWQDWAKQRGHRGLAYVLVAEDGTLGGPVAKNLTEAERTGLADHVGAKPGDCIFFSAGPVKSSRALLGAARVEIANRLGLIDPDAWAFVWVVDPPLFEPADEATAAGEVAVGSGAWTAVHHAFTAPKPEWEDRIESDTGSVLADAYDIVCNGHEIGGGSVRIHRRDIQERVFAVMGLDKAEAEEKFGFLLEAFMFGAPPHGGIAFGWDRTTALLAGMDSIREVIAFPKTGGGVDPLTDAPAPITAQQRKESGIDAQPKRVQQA
# [2] = target: Shiga toxin 2 (Escherichia coli O157:H7) (UniProt P09385+P09386); assay: E. coli 0.157:H7 Shiga Toxin SOP - stx2 screening assay; format: functional; parameters: scale not given: direction of the effect not stated beside the values; details: 30 µM
Structure (SMILES),Percent Effect [1],Percent Effect [2]
O=C(NC1CC1)[C@H]1C[C@@H]2CCN(CCc3ccccc3)C[C@H]2O1,3.49%,-10.6%
N#Cc1c(C2CC2)cc(-c2ccc(O)cc2)nc1N,-1.42%,15.9%
NC(=O)c1cc(NC(=O)NCCc2cc(F)cc(F)c2)ccc1F,4.79%,-82%
OCCN1CCOC2(CCCN(c3cccc(F)c3)C2)C1 (stereo unspecified),-3.25%,-15.9%
Cc1nc(C)n(CC2CCCCN2Cc2nnc(C3CC3)o2)n1 (stereo unspecified),1.18%,-4.29%
CCCNCC1(O)CCCN(Cc2cccc(C)c2)C1=O (stereo unspecified),-0.345%,0.574%
CN(Cc1cccc(O)c1)CC1CCCN(CCc2ccc(Cl)cc2)C1 (stereo unspecified),4.47%,-33.8%
Cn1cccc1C(=O)N[C@@H]1CN(CC2CC2)[C@@H]2COC[C@@H]21,1.28%,-3.7%
O=S(=O)(C1CC1)N1CCOCC2(CCN(c3ccccn3)C2)C1 (stereo unspecified),8.28%,-47.5%
Cc1cnn(C2CCCN(C(=O)CCCOc3cccc(F)c3)C2)c1 (stereo unspecified),-4.03%,11.8%
Cc1ccc(CNC(=O)Nc2cc(C(F)(F)F)c[nH]c2=O)cn1,-6.46%,8.32%
Cn1nccc1CNC(=O)Nc1cc(C(F)(F)F)c[nH]c1=O,0.5%,21%
COc1ccc(CN2CCN(C(C)c3nc(C4CC4)no3)CC2)cc1 (stereo unspecified),-3.61%,0.241%
COc1cc(CNCCc2nc(C)cs2)cc2c1OCCO2,-4.99%,14.4%
Cc1cccc(C(=O)N2C[C@@H](OCc3cccnc3)[C@H]3OCCC[C@@H]32)n1,-2%,-30.7%
NC(=O)c1cc(C2CCCN(C(=O)CCc3ccsc3)C2)n[nH]1 (stereo unspecified),-5.77%,21.2%
CN1CCCC(Cc2ccnc3ccncc23)CC1 (stereo unspecified),-3.5%,-21.3%
Cc1cnn(CC(C)NCc2csc(-c3ccsc3)n2)c1 (stereo unspecified),-7.44%,-28%
COc1ccc(C(C(=O)O)N2CCCN(C3CCCC3)CC2)cc1OC (stereo unspecified),0.804%,-25.6%
CN(CCn1nc2ccccn2c1=O)CC(=O)N1CCCC1,-1.5%,-5.38%
CN(Cc1cnn(C)c1)C(=O)NCc1csc(Br)c1,4.08%,32.1%
C1CC(CN2CCOCC3(CCN(C4CCOCC4)C3)C2)CCO1 (stereo unspecified),3.19%,-4.37%
Cc1noc(C2CCN(C(=O)c3c(C)noc3C)CC2)n1,0.55%,-6.04%
CNC(=O)[C@H]1C[C@H]2OCC[C@H]2N(Cc2cccc3ccccc23)C1,0.598%,-15.6%
Cc1csc2ncc(-c3ccnc(N4CCCC[C@@H]4CO)n3)c(=O)n12,-2.34%,-17.1%
CC[C@H](C)Nc1nccc(-c2cnc3sc(C)c(C)n3c2=O)n1,0.808%,-27.1%

Structure (SMILES),Percent Effect [1],Percent Effect [2]
CCCn1ccc2ccc(NC(=O)N(C)CCOC)cc21,-4.94%,-13.1%
CC(C)NC(=O)N1CCc2nc(C(=O)NCc3ccccc3)sc2CC1,0.168%,4.49%
Cc1ccc(CN2CCn3cc(CN(C)Cc4ccco4)nc3C2)o1,1.01%,-24.1%
COCCN(Cc1ccc(F)cc1Cl)C(=O)c1ccc(=O)[nH]n1,-1.92%,2.84%
COc1ccnc(N2CCN(C(=O)NCc3ccc(C)s3)CC2)n1,-2.05%,31.8%
O=C1CCc2cc(C(=O)NCc3ccc(-n4cncn4)nc3)ccc2N1,-5.04%,3.55%
CC(C)N(C)Cc1nnc2n1CCCN(C(=O)c1ccco1)C2,1.27%,-12.8%
CCn1cc(N2Cc3nc(N4CCOCC4)ncc3C2=O)cn1,-3.92%,-20.5%
CCOCC(=O)N1C[C@@H](O)[C@H](N(C)Cc2ccc(OC)cc2)C1,-0.849%,14.7%
O=C(Cn1ccc2ccc(Br)cc21)NC[C@@H]1CCCN2CCCC[C@H]12,-3.66%,-42.1%
CCn1cnnc1CNC(=O)N(C)Cc1ccc2c(c1)OCCO2,14.5%,13.4%
CNC(=O)CS(=O)(=O)C1CCN(S(=O)(=O)C2CC2)CC1,1.09%,-3.71%
CC(CN1CCOCC1)NCC1CCN(c2cnn(C)c(=O)c2)CC1 (stereo unspecified),2.84%,-6.71%
Cc1cccc2c1cnn2CCCNC(=O)CCCC(=O)O,15.5%,-61.8%
Cc1nn(C(C)C)c(C)c1NC(=O)c1ccccc1,1.73%,-4.81%
CCCn1[nH]cc/c1=N\C(=O)CN1CCn2c(nnc2C2CC2)C1,-2.17%,25.6%
CCn1cc(Br)c(C(=O)NCc2cccnc2)n1,7.19%,-69.5%
CN(C)C(=O)N1C[C@@H]2CC[C@H](C1)N(C(=O)CCCn1cncn1)C2,1.35%,4.19%
Cc1nc(C2CCCN2CC(=O)N2CCCc3ccccc32)no1 (stereo unspecified),2.35%,-12.2%
O=C(c1cc2c(s1)CCC2)N1CCCCC1Cn1cccn1 (stereo unspecified),1.25%,11.1%
CCc1nc(CN2CCN(C(=O)COCc3ccccc3)CC2)no1,-1.88%,2.35%
Cn1cc(CC(=O)N2CCC(Nc3cccnn3)CC2)c2ccccc21,2.29%,-25.9%
CC(=O)NCC1CCN(CC2CCOc3ccccc3C2)CC1 (stereo unspecified),1.5%,1.04%
CC(=O)Nc1ncc(S(=O)(=O)Nc2ccc(F)cc2)s1,2%,-10.2%
O=C(CC1CC1)N1CC[C@H]2[C@@H]1CCC(=O)N2c1cccnc1,-4.48%,-0.916%
Cn1cc(N2CCC3(CCN(S(=O)(=O)C4CC4)C3)C2=O)cn1 (stereo unspecified),-3.64%,-21.1%

Structure (SMILES),Percent Effect [1],Percent Effect [2]
Cc1cccc(C(=O)N(C)Cc2cc(Br)cs2)n1,-0.0599%,-8.77%
O=C(CN1CCC(c2ccnn2CCO)CC1)NCc1cccs1,-1.91%,-10%
COc1cccc(COCC(=O)N2CCCC(n3ccnc3C)C2)c1 (stereo unspecified),-4.19%,-2.47%
COc1ccc(CN2C[C@H]3CN(c4ccsc4)C(=O)[C@H]3C2)cc1,4.05%,-26.4%
CNC(=O)c1nc2c(s1)CCN(C(=O)c1cccnc1)CC2,2.01%,-18.2%
CCn1nnc2c1C(COC)CN(C(=O)COc1ccccc1)C2 (stereo unspecified),-1.42%,-31.2%
CCc1noc(CN2CCCC2c2noc(C3CC3)n2)n1 (stereo unspecified),0.459%,12.9%
CS(=O)(=O)NCc1nnc2n1CCN(CC1CC1)C2,2.77%,4.81%
Cc1nc(C2(NCC(=O)NCCc3cccs3)CCCC2)no1,-3.06%,8.44%
Cc1cnn(CC(C)NCc2ccc(S(C)(=O)=O)cc2)c1 (stereo unspecified),1.18%,-66.9%
Cc1cc(C)n(CC2CN(CC(=O)Nc3nncs3)CCO2)n1 (stereo unspecified),1.4%,9.91%
CC(C)C1CN(c2ncccn2)CCC(=O)N1Cc1ccc(F)cc1 (stereo unspecified),3.51%,3.8%
CCS(=O)(=O)N1CCc2ccc(NC(=O)Nc3cccc(SC)c3)cc21,-4.68%,-22%
O=C([C@@H]1CC[C@@H]2[C@@H](CCN2Cc2cccc(F)c2)O1)N1CCCCO1,0.291%,-15%
Cc1cc(C)c2c(OCC(=O)NC(C)C)nn(C)c2n1,-1.15%,-0.409%
COc1cccc2c1OCC(C(=O)N(C)CCCc1cnn(C)c1)C2 (stereo unspecified),9.43%,-7.98%
Cc1cc(C[C@@H]2CCC[C@H]2NCc2ccccc2C(F)(F)F)on1,3.02%,26%
COC(C(=O)N1CCCN(Cc2cscn2)CC1)c1ccccc1 (stereo unspecified),0.144%,3.66%
O=C(Nc1cccc(CNCc2csc(Br)c2)c1)C1CC1,-0.759%,-73.7%
COc1cc(CC(O)CO)c(OC)c2c1OCO2 (stereo unspecified),-3.19%,-10.5%
CCS(=O)(=O)N1Cc2nccn2CC(COc2cccnc2)C1 (stereo unspecified),-1.75%,-12.5%
COc1ccc(CN2CCCC(Cn3nc(C)nc3C)C2)cc1F (stereo unspecified),0.335%,-1.86%
O=C(NCc1cn2c(n1)CN(CC1CCOCC1)CC2)C1CCC1,0.662%,-18.2%
COc1c(C)cnc(CN2CCOC(Cn3nc(C)nc3C)C2)c1C (stereo unspecified),1.63%,8.19%
CN(Cc1ccco1)C[C@H]1OC[C@@H]2CCN(Cc3cccs3)C[C@@H]21,3.35%,-17.4%
COCCCC(=O)NS(=O)(=O)c1ccc2c(c1)OCCCO2,-1.35%,23.1%

Structure (SMILES),Percent Effect [1],Percent Effect [2]
Cc1cc(C)n(CC2CCCN2Cc2c(C)noc2C)n1 (stereo unspecified),-2.12%,-12.7%
COc1cccc(CNc2nc(O)cc(C3CC(=O)N(C)C3)n2)c1 (stereo unspecified),4.42%,12.2%
Cn1cccc1C(=O)N1CCCC2(CCCN2Cc2cccnc2)C1 (stereo unspecified),7.03%,19.4%
COCc1nc2cc(NCc3ccc(C)o3)ccc2o1,25.1%,-21.1%
O=C(c1ccncc1F)N1CCN(CC2CC2)c2ncccc2C1,2.79%,-37.6%
CN1CCCC1CNC(=O)CCCOc1ccc(F)cc1 (stereo unspecified),-1.43%,1.57%
COc1ccc(CN(C)C(=O)CCc2c(C)nc(C)[nH]c2=O)cc1OC,-5.24%,-6.32%
CC[C@@H]1N(Cc2ccsc2)CCC[C@]12CCC(=O)N2CCOC,-5.67%,7.49%
CCOC1COC2(CCN(Cc3ccc4c(c3)OCO4)CC2)C1 (stereo unspecified),-3.53%,-2.45%
CS(=O)(=O)NCc1n[nH]c2c1CCN(C(=O)c1ccsc1)C2,9.64%,-7.46%
Cc1ccc(C(NC(=O)CC2CCN(C(C)C)CC2)C(=O)O)cc1 (stereo unspecified),-0.279%,10.7%
CCc1nc(CN2CCN(C(=O)c3cnccn3)CC2)cs1,-2.04%,-21.2%
Cc1cnn(CC2CN(Cc3nnc(-c4occc4C)o3)CCO2)c1 (stereo unspecified),2.04%,12.3%
CC(CNC(=O)c1ccc(Cl)cc1I)N1CCCC1 (stereo unspecified),-0.881%,-18.5%
O=C(NCCCn1ccnc1)N1CCCC1c1cccs1 (stereo unspecified),-2.61%,-5.52%
COc1cc(N2CC[C@H](O)[C@@H]2Cc2cnn(C)c2)ncn1,-4.05%,-1.67%
O=C1CO[C@@H]2CN(S(=O)(=O)c3ccccc3)C[C@H]2N1CC1CC1,5.5%,-3.47%
O=C(COCC1CC1)N1CCCC(n2cccn2)C1 (stereo unspecified),4.67%,-15.2%
CS(=O)(=O)N1CC[C@H]2O[C@H](C(=O)NCCc3ccncc3)CC[C@H]21,7.02%,-26%
Cc1cc(C2CCCN(C(=O)c3cnn(C)c3)C2)ccn1 (stereo unspecified),-6.03%,-7.91%
O=C(Nc1ncn(CC(=O)N2CCCCCC2)n1)C1CCCO1 (stereo unspecified),-0.233%,29.5%
COC(=O)c1ccc(N2CCN(C(=O)c3cnn(C)c3)C(C)C2)cc1 (stereo unspecified),0.343%,-15.2%
COCC1CN(S(C)(=O)=O)Cc2ncn(CC3CC3)c21 (stereo unspecified),-3.82%,-1.74%
CN(C)CC1CN(Cc2ccsc2)Cc2nccn2C1 (stereo unspecified),4.71%,-1.56%
CN(C)C(=O)[C@@H]1CCO[C@@H]2CCN(Cc3ccccc3)C[C@@H]21,2.24%,-27%
